Compound activity as filed in PubChem.
Rows were chosen to be rich in hits. Some 9.4% of all compounds tested hit in one or more screens of this group.
FLuc modulator: counter-screen for miR-21 project: firefly luciferase inhibitors or activators. Potency, µM (titrated, usually from 57.5 µM), without a hit: at the highest dose activity change, negative = inhibition, actives largely listed as inhibitors. 360,000 tested, 6.9% active. purified FLuc, Km substrates, luminescence inhibition;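 also: plate controls were vehicle for no effect and reference inhibitor for full effect; nearly all actives have a fitted effect of over 55% in size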
Target sequence (P08659 whole entry, looked up): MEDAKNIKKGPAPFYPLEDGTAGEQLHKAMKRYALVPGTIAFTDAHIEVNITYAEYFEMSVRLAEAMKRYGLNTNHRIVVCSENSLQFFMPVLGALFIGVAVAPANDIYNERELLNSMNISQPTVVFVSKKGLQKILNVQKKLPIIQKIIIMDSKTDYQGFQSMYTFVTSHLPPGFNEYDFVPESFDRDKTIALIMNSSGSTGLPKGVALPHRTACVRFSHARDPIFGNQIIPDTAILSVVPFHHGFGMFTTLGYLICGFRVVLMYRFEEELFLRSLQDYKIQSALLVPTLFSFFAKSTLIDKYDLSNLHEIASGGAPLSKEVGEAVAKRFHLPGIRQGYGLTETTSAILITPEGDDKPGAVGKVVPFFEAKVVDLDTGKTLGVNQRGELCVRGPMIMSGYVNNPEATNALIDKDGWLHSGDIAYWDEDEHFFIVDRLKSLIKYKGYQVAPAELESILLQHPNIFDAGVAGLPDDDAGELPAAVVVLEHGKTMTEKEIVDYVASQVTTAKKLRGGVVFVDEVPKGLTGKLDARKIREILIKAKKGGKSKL
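Purified P. pyralis luciferase (10nM final) with 10uM D-luciferin and 10uM ATP (Km levels) in 50mM Tris acetate pH 7.5, 10mM Mg acetate, 0.01% Tween-20, 0.05% BSA; qHTS 6-point titration, ~60 µM downward; luminescence read.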
NPC1 prom act: activators of NPC1 promoter; AID 485313; 320,000 tested, 2.4% active; Potency, µM (series often up to 9.22 µM), for inactives: top-dose activation, usual class: activators; Huh7 NPC1 promoter luciferase reporter, 24 h; also: % of control where 0% means no effect; nearly all actives have a fitted effect of over 60% in size
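Luminescence read-out of NPC1 promoter-driven luciferase in stably transfected Huh7 cells; compounds delivered in DMSO and left 24 h at 37C, 5% CO2, qHTS titration format.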
ELG1 DNA repair: blocks ELG1-dependent DNA repair in HEK293T cells. HEK293T ELG1-luciferase reporter, luminescence, 16 h; DNA damage induced by 5-fluorouridine. Potency, µM (titrated, usually from 46.1 µM), inactives show at the top dose activity change, negative = inhibition, hits mostly inhibitors. 330,000 tested, 2.3% active; also: % is scaled to controls: 0 for no effect and ±100 for the full control effect; nearly all actives have a fitted effect of over 55% in size
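DMSO vehicle served as the neutral condition. Each well held 2,000 cells given 5-fluorouridine plus compound; after 16 hr at 37 °C/5% CO2, ONE-Glo was added and luciferase measured 30 min later.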
ELG1 genotoxic: genotoxicity induction in ELG1-luciferase HEK293T cells. 330,000 tested, 1.3% active. AID 504466. HEK293T ELG1-luciferase reporter, luminescence, 16 h. Potency, µM (top dose mostly 46 µM), without a hit: top-dose activity change, positive = activation, most hits filed as activators; also: % of control where 0% means no effect; nearly all actives have a fitted effect of over 60% in size
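Luminescence read-out: rising ELG1-luciferase signal, reflecting elevated ELG1 protein under genetic stress, flags genotoxic compounds. Cells were treated for 16 hr at 37 °C before ONE-Glo detection.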
Rab9 prom act: activators of Rab9 promoter. Huh7 Rab9 promoter-luciferase reporter, luminescence, 24 h. Potency, µM (series often up to 9.22 µM), without a hit: top-dose activation, negative = inhibition, hits mostly activators. 320,000 tested, 2.8% active; also: % of control where 0% means no effect; nearly all actives have a fitted effect of over 60% in size
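Rab9 promoter-driven luciferase in stably transfected Huh7 cells; 1500 cells/well rested 2 h, exposed to compound in DMSO for 24 h at 37 °C, 5% CO2. Luminescence read 10 min after adding luciferase reagent at ambient temperature.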
SMN2 splice enh: enhancers of SMN2 splice variant expression. HEK293 SMN2-luciferase splicing reporter, luminescence, 30-36 h. Potency, µM (highest dose often 46.1 µM), inactives show top-dose activity change, positive = activation, actives largely listed as activators. 210,000 tested, 2.8% active; also: % of control where 0% means no effect; nearly all actives have a fitted effect of over 55% in size
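HEK293 cells carry an SMN2 minigene-luciferase reporter in which exon 7 inclusion puts luciferase in frame. Cells were seeded at 2000 cells/well, attached for 10-12 hours, then exposed to compounds for 30-36 hours at 37C before ONE-Glo luminescence.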
ELG1-Luc inh: confirmation of human ELG1-dependent DNA repair inhibitors; shares compounds with ELG1 DNA repair; HEK293T ELG1-luciferase levels, luminescence; cells co-treated with 5-fluorouridine; Potency, µM (top dose mostly 46.1 µM), inactives show at the highest dose activity change, negative = inhibition, hits mostly inhibitors; 670 tested, 68% active; also: % is scaled to controls: 0 for no effect and ±100 for the full control effect; nearly all actives have a fitted effect of over 55% in size
ELG1-Luc MMS: inhibits ELG1-dependent repair under MMS stimulation in HEK293T cells; shares compounds with ELG1 DNA repair; HEK293T luciferase-tagged ELG1 level, MMS stimulated; Potency, µM (top dose mostly 46.1 µM), without a hit: at the highest dose activity change, negative = inhibition, hits mostly inhibitors; 670 tested, 53% active; also: % is scaled to controls: 0 for no effect and ±100 for the full control effect; nearly all actives have a fitted effect of over 60% in size
ELG1 5FU viab: confirmation of ELG1 repair inhibitors: viability with 5FU; AID 624250; Potency, µM (highest dose often 46.1 µM), for inactives: at the highest dose activity change, negative = viability loss, usual class: cytotoxic; cell viability with 5-FU, ELG1-dependent repair; 670 tested, under 10 active; shares compounds with ELG1 DNA repair;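 also: ELG1-luc HEK293T cells cotreated with 5-fluorouridine at 10 µM final; viability measured 16 h after compound addition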
ELG1 MMS viab: confirmation of ELG1 repair inhibitors: viability with MMS | shares compounds with ELG1 DNA repair | Cell viability with MMS, ELG1-dependent DNA repair | Potency, µM (highest dose often 46.1 µM), for inactives: at the highest dose activity change, negative = viability loss, actives largely listed as cytotoxic | 670 tested, 33% active | AID 624251;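 also: ELG1-luc HEK293T cells co-treated with 10 µM MMS; viability read 16 h after compound addition; % is scaled to controls: 0 for no effect and ±100 for the full control effect; nearly all actives have a fitted effect of over 60% in size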
ELG1 unstim viab: affects unstimulated cell viability, ELG1 hit counter-screen; shares compounds with ELG1 DNA repair; cell viability counter-screen, unstimulated, luminescence; Potency, µM (series often up to 45.9 µM), for the others: at the highest dose activity change, negative = loss of viability, most hits filed as cytotoxic; 900 tested, 8% active;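 also: compound exposure lasted 16 hours before reading; % is scaled to controls: 0 for no effect and ±100 for the full control effect; nearly all actives have a fitted effect of over 55% in size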
* marks the source's active call; other numbers are inactive results; [ ] = another dose, or the depositor's remark. Calls follow the shape of the dose curve; as a rule, active = well fitted curve in the direction sought with a large enough effect; inconclusive = small, poorly fitted or top-dose-only effect, or another doubt; inactive = no such curve, though single readings can be large; an effect the other way counts as inactive or inconclusive. Potency is read from the fitted curve at half-maximal effect.

What do the screens show for `COc1ccc(NC(=O)c2cc(C3CC3)nc3c2c(C)nn3-c2ccccc2)c(OC)c1`?
FLuc modulator: -6.2%

What do the screens show for `COc1ccc(-c2nc(-c3cccnc3)no2)cc1`?
FLuc modulator: 2.39µM*; NPC1 prom act: 0.631µM*; ELG1 DNA repair: inconclusive; ELG1 genotoxic: inconclusive; Rab9 prom act: 0.447µM*; ELG1 unstim viab: 0.3%

How did Cc1c(C(=O)Nc2nccs2)oc2ccc(Br)cc12 do in these assays?
ELG1 DNA repair: inconclusive; ELG1 genotoxic: 9.2µM*; ELG1 unstim viab: -8.4%

What do the screens show for `COc1ccc(-c2cc(C)no2)cc1S(=O)(=O)N1CCN(c2cccc(C)c2)C(C)C1` (centres undefined)?
FLuc modulator: 3.7%; NPC1 prom act: -27.9%; ELG1 DNA repair: 3.26µM*; ELG1 genotoxic: -5.0%; Rab9 prom act: -33.7%; ELG1-Luc inh: 12.5µM*; ELG1-Luc MMS: 3.15µM*; ELG1 5FU viab: -7.0%; ELG1 MMS viab: 3.97µM*; ELG1 unstim viab: inconclusive

What do the screens show for `Cc1oc(-c2ccc(C(=O)Nc3cccc(C(F)(F)F)c3)cc2)nc1CSc1ccccc1`?
FLuc modulator: -9.4%

What do the screens show for `COc1cc(Cl)c(C)cc1NC(=O)CN(C)Cc1cccc(OC)c1OC`?
FLuc modulator: -10.9%; NPC1 prom act: 10.2%; ELG1 DNA repair: 2.59µM*; ELG1 genotoxic: -7.9%; Rab9 prom act: -1.5%; SMN2 splice enh: -30.2%; ELG1-Luc inh: 25µM*; ELG1-Luc MMS: 15.8µM*; ELG1 5FU viab: 5.7%; ELG1 MMS viab: 14.1µM*; ELG1 unstim viab: inconclusive

How did COCCNC(=S)N/N=C/c1ccccc1C(=O)O do in these assays?
FLuc modulator: 2.0%; NPC1 prom act: -0.7%; ELG1 DNA repair: inconclusive; ELG1 genotoxic: -7.4%; Rab9 prom act: 2.5%; SMN2 splice enh: 4.0%
